Reference: PubChem BioAssay (NCATS)
Results filed as inconclusive are left out. The source made the active and inactive calls. The call rests on the fitted dose curve; in most records, active means well fitted curve in the direction sought with a large enough effect; inconclusive means small, poorly fitted or top-dose-only effect, or another doubt; inactive means no such curve, though single readings can be large; an effect the other way counts as inactive or inconclusive.

Legend:
[1] = qHTS of pediatric cancer cell lines to identify multiple opportunities for drug repurposing: Primary screen for Saos-2 cells (AID 1347097); further: nearly all actives have a fitted effect of over 40% in size
Procedure, shortened: (§1)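 Readout: CellTiter-Glo luminescence, 48 h treatment. Controls DMSO (neutral) and bortezomib 2.3 µM final (positive). Potency and efficacy taken from primary-screen concentration-response curves.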

[2] = qHTS of pediatric cancer cell lines to identify multiple opportunities for drug repurposing: Primary screen for SK-N-SH cells (AID 1347098); further: nearly all actives have a fitted effect of over 65% in size
Procedure, shortened: (§2)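 Cells (500-1,000/well) rested 5 h, then received compounds for 48 h; metabolically active cells were measured by CellTiter-Glo luminescence. Final concentrations spanned up to 46 µM (MIPE, 11-point) or 0.59 nM-46 µM (NPC, 8-point) in primary screens, 11-point in follow-ups.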

[3] = qHTS of pediatric cancer cell lines to identify multiple opportunities for drug repurposing: Primary screen for NB1643 cells (AID 1347099); further: nearly all actives have a fitted effect of over 50% in size
Procedure, shortened: as §1

[4] = qHTS of pediatric cancer cell lines to identify multiple opportunities for drug repurposing: Primary screen for LAN-5 cells (AID 1347100)
Procedure, shortened: (§3)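 Cells (500-1,000/well) in growth media were settled 5 h at 37 degrees C, then given compounds for 48 h. Viability was read as CellTiter-Glo luminescence. Primary runs used MIPE at 11 points (0.78 nM-46 µM) and NPC at 8 points (0.59 nM-46 µM); follow-ups used 11 points.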

[5] = qHTS of pediatric cancer cell lines to identify multiple opportunities for drug repurposing: Primary screen for BT-12 cells (AID 1347101); further: nearly all actives have a fitted effect of over 25% in size
Procedure, shortened: as §2

[6] = qHTS of pediatric cancer cell lines to identify multiple opportunities for drug repurposing: Primary screen for Rh18 cells (AID 1347102); further: nearly all actives have a fitted effect of over 65% in size
Procedure, shortened: as §3

[7] = qHTS of pediatric cancer cell lines to identify multiple opportunities for drug repurposing: Primary screen for RD cells (AID 1347104); further: nearly all actives have a fitted effect of over 55% in size
Procedure, shortened: as §1

[8] = qHTS of pediatric cancer cell lines to identify multiple opportunities for drug repurposing: Primary screen for MG 63 (6-TG R) cells (AID 1347105); further: nearly all actives have a fitted effect of over 50% in size
Procedure, shortened: as §1

[9] = qHTS of pediatric cancer cell lines to identify multiple opportunities for drug repurposing: Primary screen for control Hh wild type fibroblast cells (AID 1347106);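 further: series mostly up to about 46 µM; a drop in luminescence marks cytotoxicity and a rise apparent proliferation; nearly all actives have a fitted effect of over 55% in size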
Procedure, shortened: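 Viability after 48 h compound treatment at 37C, 500-1,000 cells/well, read as ATP luminescence with CellTiter-Glo. Primary screens used 11-point (MIPE, 0.78 nM-46 µM) or 8-point (NPC, 0.59 nM-46 µM) final concentrations; follow-up screens used 11-point dilutions.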

[10] = qHTS of pediatric cancer cell lines to identify multiple opportunities for drug repurposing: Primary screen for Rh30 cells (AID 1347107); further: series mostly up to about 46 µM; nearly all actives have a fitted effect of over 75% in size
Procedure, shortened: as §3

[11] = qHTS of pediatric cancer cell lines to identify multiple opportunities for drug repurposing: Primary screen for Rh41 cells (AID 1347108);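 further: series mostly up to about 46 µM; luminescence drop marks cytotoxic hits; nearly all actives have a fitted effect of over 70% in size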
Procedure, shortened: as §1

[12] = qHTS of pediatric cancer cell lines to identify multiple opportunities for drug repurposing: Confirmatory screen for A673 cells (AID 1347110);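 further: cells exposed to compound for 48 h before the viability read; nearly all actives have a fitted effect of over 65% in size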
Procedure, shortened: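 A673 cells seeded at 500-1,000 cells/well, rested 5 h, then dosed; primary MIPE 11-point (0.78 nM to 46 µM), NPC (0.59 nM to 46 µM); confirmatory 11-point. CellTiter-Glo luminescence after 48 h.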

[13] = qHTS of pediatric cancer cell lines to identify multiple opportunities for drug repurposing: Confirmatory screen for LAN-5 cells (AID 1347113); further: nearly all actives have a fitted effect of over 65% in size
Procedure, shortened: as §3

[14] = qHTS of pediatric cancer cell lines to identify multiple opportunities for drug repurposing: Confirmatory screen for SJ-GBM2 cells (AID 1347116); further: nearly all actives have a fitted effect of over 60% in size
Procedure, shortened: (§4)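 Viability measured as metabolically active cells via CellTiter-Glo luminescence following 48 hours of compound exposure, 11-point dilutions in confirmatory testing. 500-1,000 cells/well plated 5 hours before dosing; controls were DMSO and 2.3 µM bortezomib.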

[15] = qHTS of pediatric cancer cell lines to identify multiple opportunities for drug repurposing: Confirmatory screen for DAOY cells (AID 1347114); further: nearly all actives have a fitted effect of over 65% in size
Procedure, shortened: as §4

[16] = qHTS of pediatric cancer cell lines to identify multiple opportunities for drug repurposing: Confirmatory screen for NB-EBc1 cells (AID 1347115);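 further: cells exposed to compound for 48 h before the viability read; nearly all actives have a fitted effect of over 45% in size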
Procedure, shortened: as §3

[17] = qHTS of pediatric cancer cell lines to identify multiple opportunities for drug repurposing: Confirmatory screen for BT-37 cells (AID 1347117); further: nearly all actives have a fitted effect of over 55% in size
Procedure, shortened: as §3

[18] = qHTS of pediatric cancer cell lines to identify multiple opportunities for drug repurposing: Confirmatory screen for MG 63 (6-TG R) cells (AID 1347119); further: nearly all actives have a fitted effect of over 55% in size
Procedure, shortened: as §3

[19] = qHTS of pediatric cancer cell lines to identify multiple opportunities for drug repurposing: Confirmatory screen for SK-N-MC cells (AID 1347111);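 further: cells exposed to compound for 48 h before the readout; nearly all actives have a fitted effect of over 70% in size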
Procedure, shortened: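 Metabolically active cells were quantified by ATP-dependent luminescence (CellTiter-Glo, 15 min at room temperature) following 48 h treatment. Cells had been plated at 500-1,000 per well and settled for 5 h beforehand.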

Measured: Potency

C[C@]12CC[C@@H]3c4ccc(O)cc4CC[C@H]3[C@@H]1C[C@@H](O)[C@@H]2O
not listed: [12] | [13] | [14] | [15] | [16] | [17] | [18] | [19]
inactive: all other assays above

CC(=O)[C@H]1CC[C@H]2[C@@H]3C[C@H](C)C4=CC(=O)CC[C@]4(C)[C@H]3[C@@H](O)C[C@]12C
not listed: [5] | [15] | [16] | [17] | [18] | [19]
inactive: all other assays above

C[C@]12CCC(=O)C=C1CC[C@H]1[C@@H]3CC[C@](O)(C(=O)CO)[C@@]3(C)C[C@H](O)[C@@]12F
not listed: [10] | [19]
inactive: all other assays above

COc1cc2c(cc1OC)[C@@H]1CC(=O)[C@@H](CC(C)C)CN1CC2
not listed: [12] | [13] | [14] | [15] | [16] | [17] | [18] | [19]
inactive: all other assays above

CC(Cc1ccccc1)(NC(=O)CN)c1ccccc1 (stereo unspecified)
not listed: [12] | [13] | [14] | [15] | [16] | [17] | [18] | [19]
inactive: all other assays above

COc1cc(/C=C/C(=O)O[C@H]2CC[C@]34C[C@]35CC[C@]3(C)[C@@H]([C@H](C)CCC=C(C)C)CC[C@@]3(C)[C@@H]5CC[C@H]4C2(C)C)ccc1O
inactive: [1] | [2] | [3] | [4] | [5] | [6] | [7] | [9] | [10] | [11]

Cc1ccnc(NS(=O)(=O)c2ccc(N)cc2)n1
inactive: [1] | [2] | [3] | [4] | [5] | [6] | [7] | [9] | [10] | [11]

CC(=O)OCC(=O)[C@@]1(O)CC[C@H]2[C@@H]3CCC4=CC(=O)C=C[C@]4(C)[C@H]3[C@@H](O)C[C@@]21C
not listed: [13] | [17]
inactive: all other assays above

OC(CCN1CCCCC1)(c1ccccc1)c1ccccc1
not listed: [12] | [13] | [14] | [15] | [16] | [17] | [18] | [19]
inactive: all other assays above

CN(C)CC/C=C1/c2ccccc2COc2ccc(CC(=O)O)cc21
inactive: [1] | [2] | [3] | [4] | [5] | [6] | [7] | [8] | [9] | [11]

Cc1cc2c(cc1CC(=O)c1sccc1S(=O)(=O)Nc1onc(C)c1Cl)OCO2
inactive: [1] | [2] | [3] | [4] | [5] | [6] | [7] | [8] | [9] | [11]

CCCCC(=O)O[C@]1(C(=O)CO)CC[C@H]2[C@@H]3CCC4=CC(=O)CC[C@]4(C)[C@H]3[C@@H](O)C[C@@]21C
not listed: [14] | [17] | [18] | [19]
inactive: all other assays above
